In the supplement of paper PMC13380429:
Values without a mark were called inactive.

What follows are molecules tested on Vero E6 infected with SARS-CoV-2 (assay: inhibition of SARS-CoV-2 cytopathic effect; higher = more antiviral protection, active = above 15). Conditions: 100 nM; 48 h.
In the case of `CC(C)n1nc(C#Cc2ccccc2)c2c(N)ncnc21`, the “inhibition of SARS-CoV-2 cytopathic effect” value (“inhibition” for short) is reported as -4.23%. For `Nc1ccc([As](=O)(O)O)cc1` [arsanilic-acid], the “inhibition” value was -1.33%. `Nc1ccc(C(=O)NCC(=O)O)cc1` [4-aminohippuric-acid] was tested, and the “inhibition” value was -0.14%. In the case of `CC(C)[C@@H](C(=O)Nc1nccs1)c1ccc(Cl)cc1`, the “inhibition” value is reported as 1.05%. `NC(=O)[C@H]1CCS[C@@H]2C[C@]3(CCCN3C(=O)Cc3ccc(NC(=O)COc4ccc(Cl)cc4Cl)cc3)C(=O)N12` was tested, and the “inhibition” value was 1.37%. In the case of `CN1CCC(Nc2ncc3ncnc(Nc4ccc(F)c(Cl)c4)c3n2)CC1`, the “inhibition” value is reported as -4.55%. For `CCCCc1nc(Cl)c(CO)n1Cc1ccc(-c2ccccc2-c2nnn[nH]2)cc1` [losartan], the “inhibition” value was -0.81%. In the case of `O=C(O)Cc1cccc(OCCCN(Cc2cccc(C(F)(F)F)c2Cl)CC(c2ccccc2)c2ccccc2)c1`, the “inhibition” value is reported as 2.25%. For `CC(C)C[C@H](NC(=O)CNC(=O)c1cc(Cl)ccc1Cl)B(O)O` [ixazomib], the “inhibition” value was 5.21%. In the case of `C[C@@H](C(=O)O)c1ccc(-c2ccccc2)c(F)c1` (racemic) [flurbiprofen-(+/-)], the “inhibition” value is reported as 1.91%. For `CC(=O)SC[C@@H](C)C(=O)N1CCC[C@H]1C(=O)N[C@@H](Cc1ccccc1)C(=O)O` [alacepril], the “inhibition” value was 0.98%. For `N[C@@H](C(=O)N[C@@H]1C(=O)N2C(C(=O)O)=C(Cl)CS[C@H]12)c1ccccc1` [cefaclor], the “inhibition” value was 1.55%. With `CC1(C)Cc2c(-c3ccccc3)c(-c3ccc(Cl)cc3)c(CC(=O)O)n2C1` [licofelone] the “inhibition” value was 4.49%. For `Oc1ccc(C2CNCCc3c2cc(O)c(O)c3Cl)cc1` (stereo not drawn) [fenoldopam], the “inhibition” value was 4.35%. In the case of `FC(F)(F)c1cccc(-c2noc(-c3cc(-c4ccccc4)c(C(F)(F)F)s3)n2)c1`, the “inhibition” value is reported as -0.54%. In the case of `CC[C@@H](c1ccc(F)c(F)c1)n1c(C(=O)OC)c(-c2ccno2)[nH]c1=S`, the “inhibition” value is reported as 1.18%. `CC1(C)S[C@@H]2[C@H](NC(=O)Cc3ccccc3)C(=O)N2[C@H]1C(=O)O` [benzylpenicillin] was tested, and the “inhibition” value was -1.25%. For `Nc1ccc(S(=O)(=O)Nc2ccc(Cl)nn2)cc1` [sulfachlorpyridazine], the “inhibition” value was 1.77%. For `O=C(/C=C/c1ccc(O)c(O)c1)c1ccc(O)cc1O` [butein], the “inhibition” value was 1.11%. `CC(C(=O)O)c1ccc(CC2CCCC2=O)cc1` (stereo not drawn) [loxoprofen] was tested, and the “inhibition” value was 2.9%. With `Cc1cc(O)c(C(=O)N[C@@H](C(=O)N[C@@H]2C(=O)N3C(C(=O)O)=C(CSc4nnnn4C)CS[C@H]23)c2ccc(O)cc2)cn1` [cefpiramide] the “inhibition” value was 0.85%. `CCCCNC(=O)[C@@H]1Cc2ccccc2N1C(=O)[C@@H](N)CC` [butabindide] was tested, and the “inhibition” value was -3.07%. `C=CCN1CCCC1CNC(=O)c1cc2nn[nH]c2cc1OC` (stereo not drawn) [alizapride] was tested, and the “inhibition” value was -1.64%. For `O=Nc1c(-c2c(O)[nH]c3cc(Br)ccc23)[nH]c2ccccc12` [GSK-3-inhibitor-IX], the “inhibition” value was 1.64%. For `Cc1onc(-c2ccccc2)c1C(=O)N[C@@H]1C(=O)N2[C@@H]1SC(C)(C)[C@@H]2C(=O)O` [oxacillin], the “inhibition” value was 2.17%. `CC(=C(CCOC(=O)C(C)C)SSC(CCOC(=O)C(C)C)=C(C)N(C=O)Cc1cnc(C)nc1N)N(C=O)Cc1cnc(C)nc1N` (stereo in doubt) [sulbutiamine] was tested, and the “inhibition” value was 3.99%. In the case of `c1ccc2c(c1)Sc1ccccc1N2C[C@H]1CN2CCC1CC2` [levomequitazine], the “inhibition” value is reported as -8.62%. `CCCC(=O)Nc1cccc(NC(=O)c2ccccc2Br)c1` was tested, and the “inhibition” value was 0.94%. With `C[C@@H]1COC(Nc2ccc3ncnc(Nc4ccc(OCc5nccs5)c(Cl)c4)c3c2)=N1` the “inhibition” value was -0.65%. For `CNC(=O)c1ccc(-c2cnc3ncc(Cc4ccc5ncccc5c4)n3n2)cc1F`, the “inhibition” value was -1.1%. In the case of `O=C(O)/C=C\c1c[nH]cn1` [cis-Urocanic acid], the “inhibition” value is reported as -1.15%. For `CCC(=O)O[C@@H](O[P@@](=O)(CCCCc1ccccc1)CC(=O)N1C[C@H](C2CCCCC2)C[C@H]1C(=O)O)C(C)C` [fosinopril], the “inhibition” value was 2.37%. `O=C(O)C(=O)c1cn(Cc2ccccc2)c2ccc(-c3ccc(OC(F)(F)F)cc3)cc12` [tiplaxtinin] was tested, and the “inhibition” value was 3.44%.
